# Screens deposited in PubChem by Corson Lab, School of Medicine, Indiana University.
# The full list was thinned out, with hits kept by preference.
# FECH block – human FECH heme synthesis enzyme inhibition. hit rate 3.3% among 20,000. purified FECH, Ni-mesoporphyrin absorbance 550 nm. P22830. calls only at 10 µM (by protocol);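 active = enzyme reaction rate more than 3 SD below the solvent-only control wells on the same plate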;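 note: lower slope than DMSO wells means FECH inhibition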
# Target sequence (P22830 whole entry, looked up): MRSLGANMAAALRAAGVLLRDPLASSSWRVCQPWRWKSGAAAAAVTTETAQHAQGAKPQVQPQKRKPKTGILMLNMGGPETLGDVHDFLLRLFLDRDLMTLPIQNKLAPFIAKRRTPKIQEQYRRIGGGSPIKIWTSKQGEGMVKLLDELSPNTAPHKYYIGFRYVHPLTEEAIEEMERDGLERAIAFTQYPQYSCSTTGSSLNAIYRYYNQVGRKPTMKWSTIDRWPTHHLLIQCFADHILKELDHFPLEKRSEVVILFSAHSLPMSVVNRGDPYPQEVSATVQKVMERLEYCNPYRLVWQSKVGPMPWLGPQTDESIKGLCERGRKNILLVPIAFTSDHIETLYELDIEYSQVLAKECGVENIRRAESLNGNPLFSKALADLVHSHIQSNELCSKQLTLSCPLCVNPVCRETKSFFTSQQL
# An asterisk follows results filed as active; i = inactive; + = active, no number.
SMILES,FECH block
CCc1nc(OCC(=O)NCc2ccc(C)cc2)c2c(-c3ccc(F)cc3)noc2n1,i
CC(C)C(C)N(Cc1ccco1)C(=O)c1cnc2ccccn2c1=O (stereo not given),i
COCCNC(=O)C1(C)Cn2c(cc3ccsc32)C(=O)N1Cc1ccccc1C (stereo not given),+
CC1CCN(S(=O)(=O)c2ccc3c(c2)CCN3C(=O)CCC(=O)N2CCOCC2)CC1,i
COc1cc(OC)c(NC(=O)CN2CCN(Cc3ccccc3F)S2(=O)=O)cc1Cl,i
c1ccc(-c2ncn(CCc3cccs3)c2C2CCOC2)cc1 (stereo not given),i
CN1CC(=O)N(CC(=O)NCc2ccc(F)cc2)c2ccccc2C1=O,i
CCc1nc2nc(C)c(NC(=O)Nc3cccc(C)c3)c(=O)n2[nH]1,i
COc1ccc(CNc2nc3nc(CN4CCC(C)CC4)cc(=O)n3[nH]2)cc1,i
Cc1cccc(-c2nc3nc(CNC(C)C)cc(=O)n3[nH]2)c1,i
Cc1ccc(C2=CC(c3ccc(C)cc3)n3nc(NS(=O)(=O)c4ccccc4)nc3N2)cc1 (stereo not given),+
COCCn1c(CNS(=O)(=O)c2ccc(C)cc2C)nc2cccnc21,i
O=C(CSc1ccncc1)N1CCCC(c2ccccc2)C1 (stereo not given),i
CCc1c(C)nc2ncnn2c1Sc1ccccc1NC(=O)c1cc(OC)cc(OC)c1,i
CCOc1ccc(NS(=O)(=O)c2cc(C(=O)N3CCCCC3)cs2)cc1,i
CCCn1c(CNS(=O)(=O)c2ccc(CC(C)C)cc2)nc2cccnc21,+
C=CCN(CC=C)C(=O)CN1CC=C(n2c(=O)[nH]c3ccccc32)CC1,i
Cc1ccc(Nc2cc(C)nc3nc(-c4cccnc4)nn23)cc1,i
CCCN(CCC)c1ncc(NS(=O)(=O)c2ccccc2)cc1C(=O)O,i
CC1=NN(CC(=O)NCc2cc(-c3ccco3)on2)CC1,i
CCCCNC(=O)CSC1=NS(=O)(=O)c2ccccc2N1CC,+
O=C(CN1c2ccc(Br)cc2-c2ccccc2S1(=O)=O)NCCC1=CCCCC1,+
COc1ccc(NC(=O)CN2CCCN(Cc3ccccc3Cl)S2(=O)=O)cc1Cl,+
Cc1cc(C)n2c(-c3n[nH]c(Cc4ccccc4)n3)nnc2n1,i
O=C(NCCC1=CCCCC1)c1nc(N2CCCC2)c2oc3ccccc3c2n1,i
SMILES,FECH block
Cc1ccc(C(=O)N(Cc2nc3nc(C)c(Cl)c(C)n3n2)c2ccccc2)cc1,i
O=S(=O)(NCCn1c(-c2ccc(F)cc2)nc2cccnc21)c1ccc(Br)s1,i
Cc1ccc(OCC(=O)Nc2ccccc2Sc2c(C)c(C)nc3ncnn23)cc1,i
CCCNC(=O)c1nc(N2CCCC2)c2oc3ccccc3c2n1,i
CCc1cc(Sc2ccc(NC(=O)c3cccc(C)c3)cc2)n2ncnc2n1,i
O=S1(=O)N(Cc2ccccc2Cl)CCCN1Cc1ccc(F)cc1Cl,+
CCCCCN(C)C(=O)c1[nH]cnc1C(=O)NCc1ccccc1,i
COc1cccc(-c2[nH]ncc2C(=O)N2CCC3(CCNC(=O)CC3)CC2)c1,i
O=C(CSCc1nc(-c2ccccc2)no1)NCc1ccccc1Cl,i
Cc1ccccc1C1(O)CCN(C(=O)c2cn[nH]n2)C1 (stereo not given),i
CN1C(=O)C2(CCN(C(=O)COCC3CCCCO3)CC2)c2ccccc21 (stereo not given),+
CCOc1ccc(-c2ccnc(N(CC)CC)n2)cc1C(=O)O,i
CN(Cc1cc(-c2ccncc2)no1)Cc1ccc(CO)o1,i
COc1cccc(-c2cn[nH]c2C2CCN(C(=O)c3onc4ccccc34)CC2)c1,i
CCOc1ccccc1CNC(=O)CN1C(=O)CN(C)C(=O)c2ccccc21,i
CCc1c(C)nc2ncnn2c1Sc1ccc(NC(=O)c2ccccc2OC)cc1,+
Cc1ccc(NC(=O)CC(=O)NCCSc2nccn2C)c(C)c1,i
Cc1ccc(CN(C(=O)CCCN2CCCC2=O)C2CCCC2)s1,i
CCn1c(C2CCCN(C(=O)c3ccc(Cl)c(F)c3)C2)nn(C)c1=O (stereo not given),i
O=C(Cc1cccc(F)c1)NCc1cccc(-n2cccn2)c1,i
Cc1ccc(Cl)cc1NCc1cc(=O)n2[nH]c(-c3ccccc3C)nc2n1,+
Cc1ccc(NCc2ccc(C(=O)NCCc3cnc[nH]3)cc2)cc1,i
CC1c2cccn2CCN1C(=O)CNS(=O)(=O)c1cccs1 (stereo not given),i
O=C(CSCc1nc(-c2ccc(F)cc2)no1)NCCC1=CCCCC1,i
NC1(C(=O)O)CCN(Cc2ccc(OCC(=O)N3CCCCC3)cc2)C1 (stereo not given),i
CC1(C)CNC(=O)c2nc(C3(COc4ccccc4)CC3)[nH]c2C1,i
Cc1ccsc1C(=O)N1CCn2nc(C(=O)NCc3ccccn3)cc2C1,i
Cc1cccc(NC(=O)CN2CCN(Cc3ccc(F)cc3Cl)S2(=O)=O)c1,+
